# Compound activity as filed in PubChem.
# Methyltransferases – Primary Screen for Target Class Profiling of Small Molecule Inhibitors of Methyltransferases; hit rate 3.9% among 25,000; AID 1745853, 2022; calls only at 40 µM; purified enzyme, MTase-Glo SAH luminescence; active compounds read low; call rule not given here
#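 Each enzyme was reacted with SAM and its substrate, with compounds tested once at 40 uM; SAH formed was read by MTase-Glo luminescence.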
# The depositor's hits bear a star; i = inactive; + = active, no number; ! = a repeat was not active. The entries come from a sample that favours hits as a whole. % is scaled to controls: 0 for no effect and ±100 for the full control effect.
SMILES,Methyltransferases
CCCn1c(=O)c2ccc(C(=O)NC(C)CC)cc2n2c(=O)n(CC(=O)Nc3cccc(F)c3)nc12 (stereo not drawn),i
Cc1ccccc1CN1C(=O)c2nc3ccccc3n2CC1(C)C(=O)NC1CCCCC1 (stereo not drawn),i
Cc1ccccc1CN1C(=O)c2cc3sccc3n2CC1(C)C(=O)NC1CCC(C)CC1 (stereo not drawn),i
CCOC(=O)c1cc2n(n1)CC(C)(C(=O)NC1CCCCCC1)N(Cc1ccc(F)cc1)C2=O (stereo not drawn),i
CCOc1ccc(C(=O)Cn2nc3n(C(C)C)c(=O)c4ccc(C(=O)NCC(C)C)cc4n3c2=O)cc1,i
Cc1ccc(NC(=O)Cn2nc3n(C)c(=O)c4ccc(C(=O)NC5CCCC5)cc4n3c2=O)cc1F,i
CCOc1ccc(CN2C(=O)c3cc4sccc4n3CC2(C)C(=O)NC2CCCCCC2)cc1 (stereo not drawn),i
COc1ccc(NS(=O)(=O)c2cc3c(cc2Cl)n(C)c(=O)n3C)cc1,i
CCOCCCNC(=O)c1cc2n(n1)CC(C)(C(=O)NCc1ccc(C)cc1)N(C)C2=O (stereo not drawn),i
COc1ccc(CC(NC(C)=O)C(=O)O)cc1 (stereo not drawn),+
O=C(Cn1nc2c(cc1=O)CCCCC2)Nc1nnc(C2CCCO2)s1 (stereo not drawn),i
CCN1CCC[C@@H]1CNC(=O)c1ccc2c(c1)NC(=O)/C(=C/c1ccccc1F)S2,+
COc1cc(/C=C(\C#N)C(=O)c2ccc(O)c(O)c2)cc(I)c1O,+
COc1cc(C(=O)OCC2=CCC3C(C(=O)O)=COC(O[C@@H]4O[C@H](CO)[C@@H](O)[C@H](O)[C@H]4O)C23)ccc1O (stereo partly drawn),i
COc1cccc(C(=O)N2CCCC(COc3ccccc3C(=O)N3CCOCC3)C2)c1 (stereo not drawn),i
CCc1ccccc1NC(=O)Cn1nc2n(C(C)C)c(=O)c3ccc(C(=O)NC(C)CC)cc3n2c1=O (stereo not drawn),i
CNC(=O)c1cc(Oc2ccc3nc(N[C@@H]4CCCC[C@H]4O)sc3c2)ccn1,i
COC(=O)Cn1nc(-c2cccc(OC)c2)c2ccccc21,i
CC1=CC(=O)CC(C)(C)C1/C=C/C(C)OC1OC(COC2OCC(O)C(O)C2O)C(O)C(O)C1O (stereo not drawn),i
C[C@H](Cc1ccc(O)c(O)c1)[C@@H](C)Cc1ccc(O)c(O)c1,+
CC(C)CCNC(=O)C1(C)Cn2nc(C(=O)NCc3ccc4c(c3)OCO4)cc2C(=O)N1C (stereo not drawn),i
COc1ccc(OC)c(-c2nnc3n(Cc4ccccc4)c(=O)c4ccccc4n23)c1,i
CN(Cc1cccs1)c1ncnc2ccc(-c3ccc4c(c3)OCO4)cc12,+
CN1CCOc2c(C(=O)NCc3cnn(C)c3)cc(-c3ccc([S+](C)(=O)[O-])cc3)cc21,i
Nc1c(S(=O)(=O)O)cc(Nc2ccc(Nc3nc(Cl)nc(Nc4ccc(S(=O)(=O)O)cc4)n3)c(S(=O)(=O)O)c2)c2c1C(=O)c1ccccc1C2=O,+
SMILES,Methyltransferases
COc1ccc(/C=C\C(=O)O)c(O[C@@H]2O[C@H](CO)[C@@H](O)[C@H](O)[C@H]2O)c1,i
CC1=CC(=O)CC(C)(C)[C@@]1(O)CC[C@@H](C)O[C@@H]1O[C@H](CO)[C@@H](O)[C@H](O)[C@H]1O,i
C#Cc1cccc(Nc2nc3cc(C(=O)O)ccc3c3cncnc23)c1,i
O=C(NCCCCCCNC(=O)c1cccnc1)c1cccnc1,i
CN1C(=O)c2cc(C(=O)N3CCN(Cc4ccccc4)CC3)nn2CC1(C)C(=O)NC1CCCCC1 (stereo not drawn),i
Cc1ccc(N2C(=O)c3cc4sccc4n3CC2(C)C(=O)NC2CCCCCCC2)cc1C (stereo not drawn),i
CC1=CC(=O)CC(C)(C)[C@H]1/C=C/C(CO)O[C@@H]1O[C@H](CO)[C@@H](O)[C@H](O)[C@H]1O (stereo partly drawn),i
CC1(C(=O)NC2CCCCCC2)Cn2c(nc3ccccc32)C(=O)N1Cc1ccccn1 (stereo not drawn),i
CCOC(=O)c1cc2n(n1)CC(C)(C(=O)NCCCOC(C)C)N(c1cccc(CC)c1)C2=O (stereo not drawn),i
Cc1ccc(NC(=O)Cn2nc3n(CCC(C)C)c(=O)c4ccccc4n3c2=O)cc1C,i
COc1cccc(NC(=O)CCc2nnc3n(Cc4ccc(F)cc4)c(=O)c4ccccc4n23)c1,i
CC1OC(OC2C(OC(=O)[C@]34CCC(C)(C)C[C@H]3C3=CCC5[C@@]6(C)CC[C@H](OC7OC(C(=O)O)C(O)C(O)C7O)C(C)(C)C6CC[C@@]5(C)[C@]3(C)CC4O)OC(CO)C2O)C(O)C(O)C1OC1OCC(O)C(O)C1O (stereo partly drawn),+
Cc1ccc(-c2n[nH]n3c2nc(=O)c2ccc(C(=O)NCCc4ccccc4)cc23)cc1,i
CCc1ccc(N2C(=O)c3c(C(=O)OC)ncn3CC2(C)C(=O)NC2CCCCCC2)cc1 (stereo not drawn),i
CC1(C(=O)NC2CCCC2)Cn2c(c(-n3cccc3)c3ccccc32)C(=O)N1Cc1cccnc1 (stereo not drawn),i
